Source: PubChem
Shown are actives, neighbours in structure and some others; about 5.2% of the full set was active somewhere.
CR mimetic SO: caloric restriction mimetics inhibiting age-related superoxide in yeast; S. cerevisiae aged cells, superoxide DHE fluorescence; active compounds read low; superoxide response (% of plate mean), % at 10 µM; hit rate 0.18% among 330,000; AID 2690;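 active = superoxide response under a set limit, about three screen SD below normal, cut at about 65% in these data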;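 also: yeast aged for seven days with compound at 30 °C before DHE staining; 100% = average MFI of all compound-treated wells on the plate with controls excluded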
ALR H2O2 inh: inhibitors of human sulfhydryl oxidase ALR; P55789; purified ALR, DTT oxidation, H2O2 HRP-luminol luminescence; inhibition, % (concentration not given with the values); hit rate 3.8% among 290,000;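 active = mean replicate inhibition above about 79%, with every replicate also reaching it, limit read from the data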
APOBEC3G inh: inhibitors of human APOBEC3G DNA deaminase; Q9HC16; recombinant A3G, ssDNA deamination FAM/TAMRA fluorescence; inhibition, % at 20 µM; hit rate 0.28% among 330,000; AID 493012;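 active = inhibition of at least 40% at 20 µM, with no more than 30% in the related APOBEC3A deaminase screen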;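 also: plate controls were DMSO wells with A3G for no effect and wells lacking A3G enzyme for full effect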
Target sequence (Q9HC16 whole entry, looked up): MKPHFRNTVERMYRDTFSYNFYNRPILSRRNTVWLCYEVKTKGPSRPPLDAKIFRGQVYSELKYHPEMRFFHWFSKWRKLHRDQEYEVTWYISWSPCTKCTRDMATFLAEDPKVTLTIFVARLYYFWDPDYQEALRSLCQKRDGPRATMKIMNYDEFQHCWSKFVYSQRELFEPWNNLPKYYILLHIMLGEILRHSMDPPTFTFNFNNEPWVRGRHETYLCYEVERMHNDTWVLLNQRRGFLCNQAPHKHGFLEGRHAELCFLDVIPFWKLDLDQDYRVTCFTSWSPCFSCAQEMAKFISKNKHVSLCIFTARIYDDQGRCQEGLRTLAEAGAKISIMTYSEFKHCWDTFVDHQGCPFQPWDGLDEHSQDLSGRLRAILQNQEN
CendR NRP1 mod: NRP-1/CendR interaction modulation. inhibition, % at 25 µM. hit rate 0.85% among 360,000. AID 602438. FAM-RPARPAR peptide binding to NRP-1, fluorescence polarization;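 active = inhibition or corrected inhibition above about 18%, plus a signal ratio from 0.5 to 1.5, limit read from the data, passing the limit was not always enough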
A3A deaminase: inhibitors of human APOBEC3A DNA deaminase. recombinant A3A, FAM/TAMRA ssDNA deamination fluorescence. inhibition, % at 20 µM. hit rate 0.41% among 330,000;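 active = at least 40% inhibition at 20 µM here, with at most 30% in a related deaminase screen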;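 also: plate controls were A3A with DMSO for no effect and wells lacking A3A enzyme for full effect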
Target sequence (P31941 whole entry, looked up): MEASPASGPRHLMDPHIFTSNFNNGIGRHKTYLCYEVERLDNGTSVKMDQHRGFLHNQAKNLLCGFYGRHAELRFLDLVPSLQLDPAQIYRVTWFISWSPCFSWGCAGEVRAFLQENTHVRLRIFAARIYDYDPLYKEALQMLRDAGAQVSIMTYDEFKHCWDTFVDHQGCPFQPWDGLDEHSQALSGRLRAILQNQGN
PfM18AAP inh: PfM18AAP enzyme inhibition. hit rate 1.2% among 290,000. recombinant PfM18AAP, H-Glu-NHMec fluorogenic cleavage. AID 1822. inhibition, % at 7.35 µM;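 active = inhibition above the campaign mean inhibition over all tested compounds plus 3 SD, cut at about 28% in these data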;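 also: 0% = plate median of test compound wells and 100% = 2 mM ZnCl2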
Numbers without * were called inactive; nt = no result given.

SMILES	CR mimetic SO	ALR H2O2 inh	APOBEC3G inh	CendR NRP1 mod	A3A deaminase	PfM18AAP inh
COc1cccc(-c2nc(CS(=O)CC(=O)NC3CCCC3)c(C)o2)c1 (stereo not given)	103.9	98.6*	-6.2	-6.2	-4.6	-5.5
Cc1cccc(S(=O)(=O)NC(=O)C2(C)CCN2C(=O)CCc2ccccc2)c1 (stereo not given)	nt	nt	nt	27.1*	nt	nt
COc1ccc(-n2c(O)c(/C=N/NS(=O)(=O)c3ccc(C)c([N+](=O)[O-])c3)c3ccccc3c2=O)cc1OC	93.8	97.5*	-25.6	136.4	-10.7	11.0
Nc1ccc(-c2nc3cc(N)ccc3s2)cc1	96.1	98.6*	-4.4	-17.7	0.9	1.4
COc1cc(CNc2ncc(-c3ccc(Br)cc3)n2C)cc(OC)c1O	96.9	85.6*	-8.5	1.1	-11.1	11.3
O=C(CSc1ccccn1)Nc1ccc(Cl)cn1	86.1	-3.7	-5.7	12.7	0.6	-4.6
N#Cc1ccc(NC(=O)CN2C(=O)NC(Cc3ccccc3)C2=O)cc1 (stereo not given)	94.1	-0.3	0.7	6.4	1.1	3.9
CCn1cc(/C=C(\NC(=O)c2ccccc2F)C(=O)N2CCOCC2)c2ccccc21	90.7	42.0	-7.4	16.7	-4.7	0.1
COc1ccccc1CNc1ncc(-c2ccc(F)cc2)n1C	106.0	97.7*	-8.5	-10.1	-5.2	9.3
Cc1oc(-c2ccc(Cl)cc2)nc1CN1CCC(C(=O)NCCCN2CCOCC2)CC1	96.5	-8.1	-2.0	-2.0	-1.7	-7.4
O=[N+]([O-])/C(C(Cl)=C(Cl)Cl)=C(\Sc1ccccc1)N1CCCCC1	106.9	97.6*	1.2	8.1	4.8	3.8
Nc1nnc(SCc2ccc(Cl)cc2)s1	97.7	-5.5	-0.3	25.8*	2.0	-4.3
CN(C)c1ccc(C(C(=O)NC2CCCC2)N(C(=O)c2ccco2)C2CC2)cc1 (stereo not given)	106.4	98.7*	-6.8	6.7	-2.7	-1.6
Oc1ccc(N2CCN(C(c3ccncc3)c3nnnn3C3CCCC3)CC2)cc1 (stereo not given)	115.8	99.5*	-2.9	-1.8	-6.6	37.0*
CCOC(=O)C1CCN(c2c(NCCN(CC)c3ccccc3)c(=O)c2=O)CC1	91.9	97.7*	3.8	-8.5	0.9	-1.1
O=C(NC1(C(F)(F)F)NC(=O)N(Cc2ccccc2)C1=O)c1cccnc1 (stereo not given)	87.2	nt	-5.0	40.7*	-5.3	-9.8
O=C(c1ccc(Cn2cnnn2)cc1)N1CCCC(Nc2ccc(F)cc2)C1 (stereo not given)	105.8	65.0	-11.1	6.8	-6.3	9.2
CCc1[nH]nc2c1C(C(C)C)C(C#N)=C(N)O2 (stereo not given)	101.6	14.7	-0.8	20.6*	-0.8	nt
CC(=O)OC[C@@H]1CN(Cc2cccc(C(F)(F)F)c2)C[C@H](n2cnc3c(NCc4ccco4)ncnc32)O1	nt	nt	nt	40.3*	nt	nt
CN1CCc2c(sc3c2c(=O)n(-c2ccccc2)c2nncn32)C1	104.2	-30.0	10.4	5.2	2.0	0.2
COc1ccc(CNC(=O)C[C@H]2C(=O)N(c3ccccc3)C[C@@H]2Cc2ccccc2)cc1	92.6	-13.5	19.4	-0.1	1.9	0.2
CN(c1ccccc1)S(=O)(=O)c1cccc(C(=O)NCCc2ccc(O)c(O)c2)c1	92.5	93.4*	2.3	2.6	4.9	40.5*
COc1ccccc1-c1cc(NC(C)=O)c2ncc(-c3cccc(C(C)=O)c3)n2c1	nt	nt	nt	2.7	nt	nt
O=C(CCS(=O)(=O)c1ccccc1)Nc1nnc(C(F)(F)F)s1	91.4	nt	-0.7	1.7	7.4	-5.2
CCN(CC)c1ccc(/C=N/N2CCN(c3ccccc3OC)CC2)cc1	90.6	99.0*	-5.7	-5.2	-3.1	-3.0
SMILES	CR mimetic SO	ALR H2O2 inh	APOBEC3G inh	CendR NRP1 mod	A3A deaminase	PfM18AAP inh
Cn1c(-c2cccc(Br)c2)cnc1NCc1cccnc1	97.5	85.4*	0.6	-9.1	2.0	15.9
C/C(=N\Nc1cccc2cccnc12)c1ccccc1O	94.6	2.2	-1.1	-4.8	-1.9	1.3
COc1ccccc1C1CCN(C(=O)c2ccccc2)CC1	95.6	-2.5	-7.8	2.8	-2.9	-2.6
CCOC(=O)C1CCCN(c2c(NCCN(CC)c3ccccc3)c(=O)c2=O)C1 (stereo not given)	95.2	nt	-7.7	11.4	-8.5	4.1
Cn1nc(C(=O)O)c(=O)n(C)c1=O	nt	nt	nt	-14.1	nt	nt
CN1OC[C@@H]2CN(C(=O)CCc3ccccc3)[C@H](c3cccc(Oc4ccccc4)c3)C[C@@H]21	nt	nt	nt	-5.3	nt	nt
COC(=O)C1=C(C)NC(C)=C(C(=O)OC)C1C(=O)OCC(=O)Nc1ccc(C(C)=O)cc1	109.4	2.5	-9.8	9.9	-0.2	1.6
COCCn1c(SCC(=O)Nc2ccc3c(c2)OCCO3)nc2ccccc2c1=O	nt	nt	nt	-10.0	nt	nt
Cc1ccccc1-c1nnc(SCC(=O)Nc2ccc3c(c2)OCCO3)n1N	83.0	98.1*	-8.4	-14.4	-3.5	2.8
C=CCc1c(OC(C)=O)c2ccccc2n(C)c1=O	99.3	4.6	-6.6	25.0*	4.9	-5.6
O=C(COc1ccc(Cl)cc1Cl)OCC(=O)N1CCCc2ccccc21	94.4	-1.3	-2.1	2.8	0.0	-7.7
CC[C@H](C)[C@@H](COC=O)NC(=O)[C@H]1O[C@@H](n2ccc(N)nc2=O)[C@H](O)[C@@H]1O	nt	nt	nt	31.4*	nt	nt
O=c1[nH]c(CSc2ncnc3sccc23)nc2ccccc12	90.7	-3.7	-6.2	-12.2	-5.2	-14.1
CS(=O)(=O)N(CC(=O)NCc1ccco1)Cc1ccc(Cl)cc1	79.9	nt	-6.5	-24.5	-7.2	10.0
COc1ccccc1N(C(=O)c1ccco1)C(C(=O)NC1CCCCC1)c1cc(OC)c(OC)c(OC)c1 (stereo not given)	113.5	-7.4	2.9	26.5*	3.8	11.9
O=C(CN(CC1CCCO1)C(=O)CNS(=O)(=O)c1ccc(Cl)cc1)NCC1CCCO1 (stereo not given)	99.4	-12.9	-9.4	30.2*	-1.8	-3.5
CCC(CC)C1C(C#N)=C(N)Oc2n[nH]c(-c3ccccc3)c21 (stereo not given)	96.2	1.2	-1.3	0.6	2.7	0.1
O=C(CCc1ccc(S(=O)(=O)N2CCCCC2)cc1)c1nnc(-c2ccccc2)o1	119.6	10.7	-1.0	-19.2	1.9	-5.7
COC(=O)CC1SC(=O)NC1=Nc1ccc(O)cc1 (stereo not given)	97.5	95.6*	-4.3	8.4	-2.4	3.3
Cc1ccc(-n2c(SCC(N)=O)nnc2-c2cnccn2)cc1	89.8	-1.6	-7.0	8.9	-5.2	-0.2
O=C(O)c1cccc(S(=O)(=O)N2CCSCC2)c1	107.0	nt	0.8	9.4	1.6	4.5
CCCCc1c(O)nc(SCC(=O)c2ccccc2)n(-c2ccccc2OC)c1=O	84.7	98.7*	2.7	-1.0	1.7	-1.8
CC(C)CNc1oc(-c2ccco2)nc1C#N	106.5	nt	-2.2	22.4*	0.8	1.8
CC(=O)OCC1(C)CN(c2ccccc2)NC1=O (stereo not given)	89.9	99.3*	4.7	-12.8	1.7	9.6
COCCn1c(SCC(=O)c2ccc(F)cc2)nnc1C(C)C	94.5	9.9	-2.4	23.5*	-2.0	7.4
